PubChem BioAssay (Tox21)
Results filed as inconclusive are left out. Activity calls are given as the source filed them. Unless noted, calls come from the whole dose curve; as a rule, active = well fitted curve in the direction sought with a large enough effect in the repeat runs; inconclusive = weak or mixed curves; inactive = no such curve, though single readings can be large; an effect the other way counts as inactive or inconclusive.

How the values were obtained:
[1] = biological target: Aryl hydrocarbon receptor (Homo sapiens) (UniProt P35869); test: qHTS assay to identify small molecule that activate the aryl hydrocarbon receptor (AhR) signaling pathway (AID 743085); note: nearly all actives have a fitted effect of over 15% in size; note: potency is the fitted concentration of half-maximal effect;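 for activation: HG2L7.5c1 human HepG2 liver cells with stably integrated DRE-driven firefly reporter; series mostly up to about 70 µM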
Chain of Aryl hydrocarbon receptor (Homo sapiens) (P35869 whole entry, looked up): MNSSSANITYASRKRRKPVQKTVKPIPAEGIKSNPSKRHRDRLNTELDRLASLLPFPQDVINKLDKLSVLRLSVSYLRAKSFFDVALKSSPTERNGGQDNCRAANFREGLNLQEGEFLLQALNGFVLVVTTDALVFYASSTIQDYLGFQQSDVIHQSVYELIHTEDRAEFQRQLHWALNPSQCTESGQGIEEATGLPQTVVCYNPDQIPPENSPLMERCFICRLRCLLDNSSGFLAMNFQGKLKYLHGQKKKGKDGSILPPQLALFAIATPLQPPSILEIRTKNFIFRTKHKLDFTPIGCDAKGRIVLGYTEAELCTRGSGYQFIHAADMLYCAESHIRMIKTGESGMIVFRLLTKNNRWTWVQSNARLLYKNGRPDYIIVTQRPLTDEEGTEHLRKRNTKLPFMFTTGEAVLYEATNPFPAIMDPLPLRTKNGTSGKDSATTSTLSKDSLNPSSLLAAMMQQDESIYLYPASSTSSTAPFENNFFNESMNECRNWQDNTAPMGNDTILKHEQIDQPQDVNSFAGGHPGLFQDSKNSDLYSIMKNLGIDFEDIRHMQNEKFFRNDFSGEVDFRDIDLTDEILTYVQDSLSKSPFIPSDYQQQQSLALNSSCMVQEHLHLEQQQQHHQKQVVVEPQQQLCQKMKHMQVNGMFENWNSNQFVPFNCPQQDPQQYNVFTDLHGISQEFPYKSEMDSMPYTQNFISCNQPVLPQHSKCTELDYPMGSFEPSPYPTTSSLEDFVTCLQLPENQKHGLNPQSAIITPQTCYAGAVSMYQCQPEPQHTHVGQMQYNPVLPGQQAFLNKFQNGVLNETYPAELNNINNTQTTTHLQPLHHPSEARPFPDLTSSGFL
Method in brief: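 HepG2 cells (HG2L7.5c1) stably carrying a firefly luciferase reporter driven by 20 dioxin responsive elements were exposed to compound for 24 h at 37C after a 5 h settling period; luminescence rise (ONE-Glo) indicated activation.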

[2] = qHTS assay to identify small molecule that activate the aryl hydrocarbon receptor (AhR) signaling pathway - cell viability counter screen (AID 743086);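 note: HepG2 liver cells carrying the AhR DRE luciferase reporter; series mostly up to about 70 µM; nearly all actives have a fitted effect of over 45% in size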
Method in brief: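 Cytotoxicity counter screen: CellTiter-Fluor signal (30 min, 37 C) in 4000 HepG2 cells/well carrying the DRE-luciferase reporter, following 24 h compound exposure at 37 C.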

[3] = biological target: Peroxisome proliferator-activated receptor gamma (Homo sapiens) (UniProt P37231); test: qHTS assay to identify small molecule antagonists of the peroxisome proliferator-activated receptor gamma (PPARg) signaling pathway (AID 743191; calls by dose curve; note: series mostly up to about 63 µM; nearly all actives have a fitted effect of over 30% in size)
Chain of Peroxisome proliferator-activated receptor gamma (Homo sapiens) (P37231 whole entry, looked up): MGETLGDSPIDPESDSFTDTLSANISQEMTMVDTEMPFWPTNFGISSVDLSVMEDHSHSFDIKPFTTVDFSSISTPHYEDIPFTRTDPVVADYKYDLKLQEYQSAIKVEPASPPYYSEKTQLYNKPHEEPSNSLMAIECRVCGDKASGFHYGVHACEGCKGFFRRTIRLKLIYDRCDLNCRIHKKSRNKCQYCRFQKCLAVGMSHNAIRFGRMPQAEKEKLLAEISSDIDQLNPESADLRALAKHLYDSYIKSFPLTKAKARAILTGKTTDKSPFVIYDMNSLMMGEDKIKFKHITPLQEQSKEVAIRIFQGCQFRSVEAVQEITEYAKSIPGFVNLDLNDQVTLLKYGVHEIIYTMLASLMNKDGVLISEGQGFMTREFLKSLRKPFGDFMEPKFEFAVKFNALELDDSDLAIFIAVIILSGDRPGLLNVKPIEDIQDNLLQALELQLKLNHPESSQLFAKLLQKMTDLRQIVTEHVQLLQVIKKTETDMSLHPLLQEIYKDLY
Method in brief: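 Beta-lactamase reporter under UAS control in HEK293H PPARg-bla cells; compound treatment 17 h at 37C. Read-out: fluorescence intensity after 1 h room-temperature incubation with LiveBLAzer B/G FRET substrate.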

[4] = qHTS assay to identify small molecule antagonists of the peroxisome proliferator-activated receptor gamma (PPARg) signaling pathway - cell viability counter screen (AID 743194); conditions: Potency: co-treated with 50 nM rosiglitazone; note: nearly all actives have a fitted effect of over 55% in size
Method in brief: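 Viability was measured as CellTiter-Glo luminescence in GeneBLAzer PPARg UAS-bla HEK293H cells. These cells had been exposed 17 h at 37 C to compounds together with rosiglitazone at 50 nM final, with the beta-lactamase readout taken in the same wells.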

[5] = qHTS assay for small molecule agonists of the antioxidant response element (ARE) signaling pathway - cell viability counter screen (AID 743203; calls by dose curve; note: nearly all actives have a fitted effect of over 55% in size)
Method in brief: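 HepG2 cells carrying ARE-driven beta-lactamase; 2,000 cells/well; 5 hrs plating; compound pinned from DMSO; 16 hrs 37C/5% CO2; CellTiter-Glo added; 30 min RT; luminescence.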

[6] = qHTS assay for small molecule activators of the heat shock response signaling pathway - cell viability counter screen (AID 743209); note: nearly all actives have a fitted effect of over 50% in size
Method in brief: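 Luminescence from CellTiter-Glo, added after the beta-lactamase FRET read, gave the viability signal. Cells were HSE-bla HeLa treated with DMSO-dissolved compounds for 5 h at 37 C following overnight plating.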

[7] = qHTS assay to identify small molecule agonists of the peroxisome proliferator-activated receptor delta (PPARd) signaling pathway - cell viability counter screen (AID 743211); note: nearly all actives have a fitted effect of over 55% in size
Method in brief: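 PPARd-bla HEK293H cells (UAS-beta-lactamase reporter) were treated with compounds for 17 h at 37 C. Viability was then read in the same wells by CellTiter-Glo luminescence after 30 min at room temperature.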

[8] = qHTS assay to identify small molecule antagonists of the peroxisome proliferator-activated receptor delta (PPARd) signaling pathway - cell viability counter screen (AID 743213); note: nearly all actives have a fitted effect of over 50% in size
Method in brief: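 PPARd-bla HEK293H cells (3000/well) got compound plus 300 nM L165041 agonist for 17 h at 37 C. Viability in the same wells came from CellTiter-Glo luminescence after 30 min at room temperature.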

[9] = biological target: Peroxisome proliferator-activated receptor delta (Homo sapiens) (UniProt Q03181); test: qHTS assay to identify small molecule antagonists of the peroxisome proliferator-activated receptor delta (PPARd) signaling pathway (AID 743215; active = well fitted inhibition curve with a large enough effect in the signal ratio in the repeat runs, not every such curve was filed as active; the % refers to the signal ratio;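 note: cells stimulated with agonist L165041 at 300 nM final during compound exposure; series mostly up to about 62 µM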)
Chain of Peroxisome proliferator-activated receptor delta (Homo sapiens) (Q03181 whole entry, looked up): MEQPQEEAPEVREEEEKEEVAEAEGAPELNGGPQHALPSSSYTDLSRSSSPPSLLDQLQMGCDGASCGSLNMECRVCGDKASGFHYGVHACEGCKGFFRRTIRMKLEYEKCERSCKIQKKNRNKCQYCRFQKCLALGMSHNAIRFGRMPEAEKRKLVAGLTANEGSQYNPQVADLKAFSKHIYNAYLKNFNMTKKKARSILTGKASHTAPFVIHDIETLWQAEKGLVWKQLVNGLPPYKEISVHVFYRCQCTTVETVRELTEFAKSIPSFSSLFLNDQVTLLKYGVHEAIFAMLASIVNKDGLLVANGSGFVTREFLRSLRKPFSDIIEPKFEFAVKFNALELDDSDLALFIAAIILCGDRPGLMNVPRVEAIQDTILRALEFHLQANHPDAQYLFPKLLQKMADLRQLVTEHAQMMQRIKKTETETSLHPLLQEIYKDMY
Method in brief: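 Read-out is beta-lactamase FRET fluorescence, measured 2 h after substrate addition at room temperature. Beforehand, UAS-bla HEK293H cells carrying the PPARd reporter were exposed to compounds with L165041 at 300 nM final for 17 h at 37 C.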

[10] = qHTS assay to identify small molecule agonists of the farnesoid-X-receptor (FXR) signaling pathway - cell viability counter screen (AID 743218); note: nearly all actives have a fitted effect of over 45% in size
Method in brief: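 HEK 293T FXR-bla cells; 5 h pre-incubation, 16 h compound exposure at 37 C; LiveBLAzer substrate 2 h RT, then CellTiter-Glo 30 min RT, luminescence.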

[11] = qHTS assay to identify small molecule antagonists of the farnesoid-X-receptor (FXR) signaling pathway - cell viability counter screen (AID 743221; active = well fitted cell-killing curve with a large enough effect in the repeat runs, not every such curve was filed as active; note: nearly all actives have a fitted effect of over 50% in size)
Method in brief: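 FXR-UAS-bla HEK 293T cells were treated with test compounds plus chenodeoxycholic acid (50 uM final) for 16 h at 37 C. Cell viability in the same wells was then read as CellTiter-Glo luminescence after 30 min at room temperature.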

[12] = biological target: Peroxisome proliferator-activated receptor gamma (Homo sapiens) (UniProt P37231); test: qHTS assay to identify small molecule agonists of the peroxisome proliferator-activated receptor gamma (PPARg) signaling pathway (AID 743094; active = well fitted activation curve with a large enough effect in the signal ratio in the repeat runs, not every such curve was filed as active; the % refers to the signal ratio)
Method in brief: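 Beta-lactamase FRET fluorescence was the read-out after a 1 h room-temperature substrate step, following 17 h compound treatment at 37C of HEK293H cells expressing a UAS-driven bla reporter responsive to PPARg.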

[13] = qHTS assay for small molecule agonists of the antioxidant response element (ARE) signaling pathway (AID 743202; active = well fitted activation curve with a large enough effect in the signal ratio in the repeat runs, not every such curve was filed as active; the % refers to the signal ratio; note: potency is the fitted concentration of half-maximal effect)
Method in brief: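 An ARE-responsive beta-lactamase gene stably integrated in HepG2 cells serves as reporter. After 5 h plating and 16 h compound incubation at 37 C, fluorescence of the B/G FRET substrate was measured.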

[14] = qHTS assay for small molecule activators of the heat shock response signaling pathway (AID 743210; active = well fitted activation curve with a large enough effect in the signal ratio in the repeat runs, with a control signal flat, not every such curve was filed as active; the % refers to the signal ratio;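 note: HeLa cells with beta-lactamase reporter driven by heat shock elements; series mostly up to about 63 µM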)
Method in brief: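 In HSE-bla HeLa cells, 5 h compound incubation (37 C) precedes addition of LiveBLAzer B/G substrate; after 2.5 h at room temperature, fluorescence intensity indicates reporter induction.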

[15] = biological target: Peroxisome proliferator-activated receptor delta (Homo sapiens) (UniProt Q03181); test: qHTS assay to identify small molecule agonists of the peroxisome proliferator-activated receptor delta (PPARd) signaling pathway (AID 743212; calls by dose curve)
Method in brief: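 HEK293H UAS-bla reporter cells, human PPARd system; compounds delivered in DMSO after 5 h plating, then at 37 C. Beta-lactamase FRET read, 2 h RT substrate step.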

[16] = biological target: Vitamin D3 receptor (Homo sapiens) (UniProt P11473); test: qHTS assay to identify small molecule agonists of the vitamin D receptor (VDR) signaling pathway (AID 743222; calls by dose curve)
Chain of Vitamin D3 receptor (Homo sapiens) (P11473 whole entry, looked up): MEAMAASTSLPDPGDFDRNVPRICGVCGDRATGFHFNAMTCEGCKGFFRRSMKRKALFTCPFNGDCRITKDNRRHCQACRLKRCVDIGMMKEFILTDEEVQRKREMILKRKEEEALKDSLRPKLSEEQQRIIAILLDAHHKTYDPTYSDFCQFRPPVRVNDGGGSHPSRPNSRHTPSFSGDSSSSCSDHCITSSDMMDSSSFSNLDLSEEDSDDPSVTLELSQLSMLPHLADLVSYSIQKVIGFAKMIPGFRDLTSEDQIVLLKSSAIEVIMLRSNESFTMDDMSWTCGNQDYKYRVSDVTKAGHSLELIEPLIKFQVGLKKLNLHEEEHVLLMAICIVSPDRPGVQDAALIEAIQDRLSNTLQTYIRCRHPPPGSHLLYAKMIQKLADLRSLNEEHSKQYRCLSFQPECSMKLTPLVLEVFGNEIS
Method in brief: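 VDR-bla cells, 2,000/well; 4 h preincubation 37C; cpd (DMSO) 16 h; LiveBLAzer B/G substrate 2 h RT; fluorescence intensity read.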

[17] = biological target: Vitamin D3 receptor (Homo sapiens) (UniProt P11473); test: qHTS assay to identify small molecule antagonists of the vitamin D receptor (VDR) signaling pathway (AID 743223; active = well fitted inhibition curve with a large enough effect in the signal ratio in the repeat runs, not every such curve was filed as active; the % refers to the signal ratio)
Method in brief: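 VDR-bla cells were plated, incubated 4 h at 37C, then given compound and 1alpha,25-dihydroxyvitamin D3 (3 nM final). After 16 h at 37C, LiveBLAzer B/G FRET substrate was added for 2 h at room temperature and fluorescence read.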

[18] = qHTS assay to identify small molecule agonists of the vitamin D receptor (VDR) signaling pathway - cell viability counter screen (AID 743224); note: series mostly up to about 63 µM; nearly all actives have a fitted effect of over 50% in size
Method in brief: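 Luminescence from CellTiter-Glo, read after 30 min at room temperature, reports viability of VDR-bla cells treated with compounds for 16 h at 37C in the wells used for the beta-lactamase FRET read.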

[19] = biological target: Bile acid receptor (Homo sapiens) (UniProt Q96RI1); test: qHTS assay to identify small molecule antagonists of the farnesoid-X-receptor (FXR) signaling pathway (AID 743217; active = well fitted inhibition curve with a large enough effect in the signal ratio in the repeat runs, not every such curve was filed as active; the % refers to the signal ratio)
Chain of Bile acid receptor (Homo sapiens) (Q96RI1 whole entry, looked up): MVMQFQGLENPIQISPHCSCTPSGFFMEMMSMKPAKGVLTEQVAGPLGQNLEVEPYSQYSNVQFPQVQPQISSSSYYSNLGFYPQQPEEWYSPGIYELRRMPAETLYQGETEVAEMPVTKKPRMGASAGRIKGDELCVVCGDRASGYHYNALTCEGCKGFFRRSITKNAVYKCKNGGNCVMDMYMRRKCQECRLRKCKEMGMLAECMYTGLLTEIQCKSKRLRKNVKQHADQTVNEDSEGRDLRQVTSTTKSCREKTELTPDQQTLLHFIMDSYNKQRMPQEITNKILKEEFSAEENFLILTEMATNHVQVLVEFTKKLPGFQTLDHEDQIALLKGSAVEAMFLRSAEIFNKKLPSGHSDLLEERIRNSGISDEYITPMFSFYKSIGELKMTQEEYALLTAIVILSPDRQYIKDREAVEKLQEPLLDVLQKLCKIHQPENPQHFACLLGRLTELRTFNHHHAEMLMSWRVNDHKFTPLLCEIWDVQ
Method in brief: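 HEK 293T FXR-UAS-bla, 5000 cells/well; compound + CDCA 50 uM final; 16 h, 37 °C; B/G FRET substrate 2 h RT; fluorescence.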

[20] = biological target: Bile acid receptor (Homo sapiens) (UniProt Q96RI1); test: qHTS assay to identify small molecule agonists of the farnesoid-X-receptor (FXR) signaling pathway (AID 743220; active = well fitted activation curve with a large enough effect in the signal ratio in the repeat runs, not every such curve was filed as active; the % refers to the signal ratio)
Method in brief: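 Beta-lactamase reporter under UAS control in GeneBLAzer FXR HEK 293T cells (5000/well) measured with LiveBLAzer FRET substrate after 2 h at room temperature. Compound exposure lasted 16 h at 37C.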

Measured: Potency

COc1cc(CC(C)N)cc(OC)c1OC (stereo unspecified)
inactive: [1] | [2] | [3] | [4] | [5] | [6] | [7] | [8] | [9] | [10] | [11]

CCCC(C)(COC(N)=O)COC(N)=O
not listed: [2] | [19] | [20]
inactive: all other assays above

N#CC(Br)(Br)C(N)=O
inactive: [1] | [2] | [4] | [5] | [6] | [14] | [7] | [8] | [11] | [16] | [18]

C#CC(C)(C)O
not listed: [3] | [12] | [17] | [18]
inactive: all other assays above

NC(=O)OCCCc1ccccc1
not listed: [2] | [9] | [14] | [15] | [16] | [17] | [19] | [20]
inactive: all other assays above

CCCCOC(C)=O
not listed: [2] | [14] | [16] | [17]
inactive: all other assays above

Cc1cc(OC(=O)N(C)C)nn1C(=O)N(C)C
not listed: [3] | [4] | [11] | [13] | [16] | [17]
inactive: all other assays above

O=C(Cl)C(Cl)(Cl)Cl
not listed: [2] | [8] | [11] | [14] | [17] | [20]
inactive: all other assays above

Clc1ccc(C(Cl)(Cl)Cl)cn1
active: [1] 48.6 µM
not listed: [2] | [5] | [17]
inactive: all other assays above

NNCc1ccccc1
active: [1] 55.5 µM | [13] 5.55 µM
not listed: [2] | [3] | [9] | [16] | [17]
inactive: all other assays above

CCN(CCO)CCO
not listed: [2] | [9] | [13] | [14] | [19] | [20]
inactive: all other assays above

CNC(=O)O/N=C(/CSC)C(C)(C)C
not listed: [1] | [9] | [15] | [17] | [18] | [19] | [20]
inactive: all other assays above

O=c1[nH]oc2c1CCNC2
not listed: [1] | [11] | [16] | [17] | [19] | [20]
inactive: all other assays above

CC(Cc1ccccc1)NCCn1cnc2c1c(=O)n(C)c(=O)n2C (stereo unspecified)
not listed: [2] | [9] | [13] | [16] | [17] | [18] | [19] | [20]
inactive: all other assays above

CNC(=O)Oc1ccccc1C(C)C
not listed: [2] | [3] | [9] | [15] | [17] | [19] | [20]
inactive: all other assays above

CC(C)(N)Cc1ccc(Cl)cc1
not listed: [2] | [8] | [13] | [17] | [19] | [20]
inactive: all other assays above

BrCC1CO1 (stereo unspecified)
not listed: [2] | [9] | [10] | [13] | [14] | [16] | [17]
inactive: all other assays above

OCC(Cl)CCl (stereo unspecified)
not listed: [2] | [6] | [9] | [13] | [16] | [19] | [20]
inactive: all other assays above

N#CN=C1SCCN1Cc1ccc(Cl)nc1
not listed: [2] | [4] | [13] | [16] | [17] | [19] | [20]
inactive: all other assays above

O=C1CC(=O)NC(=O)N1
not listed: [2] | [12] | [13] | [20]
inactive: all other assays above

O=C(Cl)CCl
not listed: [2] | [3] | [13] | [17] | [20]
inactive: all other assays above

CCOC(=O)C(SP(=S)(OC)OC)c1ccccc1 (stereo unspecified)
not listed: [1] | [9] | [10] | [15] | [16] | [18] | [20]
inactive: all other assays above

O=P(O)(O)c1ccccc1
inactive: [1] | [4] | [5] | [6] | [14] | [7] | [15] | [8] | [10] | [11] | [16]

CC[C@H](O)C(C[C@H](C)N(C)C)(c1ccccc1)c1ccccc1
not listed: [2] | [3] | [11] | [13] | [14] | [18]
inactive: all other assays above
